# An excerpt weighted towards active compounds, which were near 8% of everything screened.
# KB-3-1 tox – KB-3-1 parental cell cytotoxicity. KB-3-1 viability, CellTiter-Glo ATP luminescence, 72 h. 400,000 compounds, 1.4% hits. AID 1347075. Potency, µM (highest dose often 46.1 µM), most hits filed as cytotoxic; note: % is set by controls: 0 for no effect and ±100 for the full control effect; nearly all actives have a fitted effect of over 60% in size
#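 Viability of parental KB-3-1 cells, measured by CellTiter-Glo luminescence, followed a 72 h incubation at 37 °C with pinned compounds in phenol-red-free DMEM containing 10% FBS.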
# KB-V1 MDR tox – KB-V1 MDR subline cytotoxicity; KB-V1 MDR cells viability, CellTiter-Glo, 72 h; Potency, µM (titrated, usually from 46.1 µM), hits mostly cytotoxic; 400,000 compounds, 3.4% hits; AID 1347076; note: % is set by controls: 0 for no effect and ±100 for the full control effect; nearly all actives have a fitted effect of over 60% in size
#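 Following 72 h at 37 degrees C with compound, KB-V1 cell viability was read by CellTiter-Glo luminescence, medium being phenol-red-free DMEM plus 10% FBS; concentration-response parameters came from normalized, curve-fitted qHTS data.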
# MCF10A rerep – inducers of DNA re-replication in MCF 10A breast cells; 350,000 compounds, 2.9% hits; MCF 10A DNA re-replication, Hoechst nuclear intensity, 48 h; Potency, µM (top dose mostly 46.1 µM), for inactives: at the top dose activity, positive = re-replication, usual class: activators; note: % of control where 0% means no effect; nearly all actives have a fitted effect of over 50% in size
# HT1080-NT tox – kills 2HG-producing HT-1080-NT fibrosarcoma cells; 360,000 compounds, 1.6% hits; HT-1080-NT fibrosarcoma viability, CellTiter-Glo ATP luminescence, 48 h; Potency, µM (highest dose often 46.1 µM), for inactives: at the top dose activity, negative = less viability, usual class: cytotoxic;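 note: NT is the 2HG producing partner of a matched IDH1 knockdown line; 0% = DMSO-treated cells and -100% = media-only wells without cells; nearly all actives have a fitted effect of over 55% in size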
#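 Viability of the 2HG-overproducing fibrosarcoma line after 48 hours of compound exposure at 37 degrees C was determined by luminescence with CellTiter-Glo, and concentration-effect curves were then fitted and categorized.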
# SW480 rereplic – DNA re-replication induction in SW480 cells. SW480 DNA re-replication, Hoechst DNA content imaging, 48 h. Potency, µM (titrated, usually from 46.1 µM), without a hit: at the highest dose re-replication activation, hits mostly activators. 340,000 compounds, 1.8% hits. AID 624297; note: % of control where 0% means no effect; nearly all actives have a fitted effect of over 55% in size
#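 Per well, 250 cells were exposed to pinned compound for 48 hr. Nuclear DNA was visualised with Hoechst (40 min, 37 C) and total object intensity recorded by fluorescence scanning.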
# HT1080 IDH1KD tx – HT-1080 IDH1 knockdown cell toxicity (counter line); AID 686971; HT-1080 IDH1 knockdown viability, ATP luminescence, 48 h; Potency, µM (titrated, usually from 46.1 µM), for inactives: at the highest dose activity, negative = toxicity, actives largely listed as cytotoxic; 360,000 compounds, 2% hits;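 note: 0% = DMSO wells and -100% = cell-free medium wells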
#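 Assay cells: HT-1080 with IDH1 knockdown, 750 per well, RPMI/5% FBS. Exposure: 48 h at 37 °C following 2 h pre-incubation. Read: CellTiter-Glo luminescence; fitted concentration-response, curve class assigned.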
# The depositor's hits bear a star; i = inactive; ? = inconclusive; nt = no result shown; ! = not active in a repeat; [ ] = dose if it differs, or a comment. Calls come from the whole dose curve; as a rule, active = well fitted curve in the direction sought with a large enough effect; inconclusive = small, poorly fitted or top-dose-only effect, or another doubt; inactive = no such curve, though single readings can be large; an effect the other way counts as inactive or inconclusive. Potency is the fitted concentration of half-maximal effect.
SMILES,KB-3-1 tox,KB-V1 MDR tox,MCF10A rerep,HT1080-NT tox,SW480 rereplic,HT1080 IDH1KD tx
Cc1nn(C)cc1CNC(=O)c1ccccc1Br,i,i,-18%,3%,-1%,-7%
COc1ccc(NC(=O)CSc2nc3ccccc3cc2Cc2ccccc2)cc1,i,i,27%,-8%,9%,-13%
O=C(Nc1ccc(Oc2cccnc2)cc1)C1CCN(Cc2cc(Cl)ccc2O)CC1,16µM*,?,?,?,-4%,?
CCOC(=O)c1sc(NC(=O)CSc2n[nH]c(-c3ccncc3)n2)c(C#N)c1C,?,i,24%,?,-3%,?
O=C(Nc1ccc(Cl)c(Cl)c1)c1ccc(Cn2c(=O)[nH]c3ccsc3c2=O)cc1,?,i,16µM*,-10%,1%,-5%
COC(=O)c1sccc1NC(=O)c1c(C)c(-c2cccc(Cl)c2)nc2ccccc12,i,10µM*,13%,3%,12%,-12%
O=C(Nc1cccc(Cl)c1)Nc1sccc1-c1nc2ccccc2s1,i,?,16µM*,-20%,18µM*,-21%
Cc1ccc(SC(=O)c2c([N+](=O)[O-])c(C)nn2C)cc1,i,i,?,?,-4%,?
Nc1c(C(=O)NCCc2ccccc2)sc2nc(N3CCOCC3)c3c(c12)CCCC3,i,i,16µM*,-20%,15µM*,-1%
COc1ccc(-c2csc(=Nc3ccccc3)n2CCO)cc1F,?,i,nt,nt,nt,nt
COc1ccc(-n2nnnc2SCC(=O)Nc2ccc3c(c2)OCCO3)cc1OC,?,9.2µM*,15%,-27%,5%,-4%
Cc1ccc(OCc2ccc(C(=O)N3CCOCC3)cc2)cc1C,i,18µM*,-5%,?,-6%,-3%
CCN(CC)C(=O)CSCC(=O)Nc1ccccc1,i,i,8.2µM*,4%,-4%,0%[9.24 µM]
O=c1cc(NC2CCCCC2)[nH]c(=O)[nH]1,i,i,-3%,14%,-21%,23%
CCN1CCN(Cc2c(O)ccc3oc(C)c(C(=O)Nc4cccc(Cl)c4C)c23)CC1,i,i,nt,nt,nt,nt
Cc1ccc(O)c(/C=N/NC(=O)Cc2ccc(Cl)cc2)c1,i,i,0%,?,5%,13µM*
CC(=O)c1cccc(NC(=O)c2cc3c(s2)-c2c(C)cccc2OC3)c1,i,i,nt,nt,nt,nt
Cc1ccc(C(=O)/C=C\C(=O)c2ccc(C)cc2)cc1,i,i,?,-1%,?,?
CCC(C)Sc1cccc(-c2nc3cc(C)ccn3c2NC2CCCCC2)c1 (centres undefined),?,16µM*!,18µM*,12µM*,?,18µM*
O=C(CNS(=O)(=O)c1cccc(Cl)c1)OCc1csc(-c2ccccc2)n1,i,i,-5%,5%,-4%,3%
CC(=O)c1ccc(Nc2ccc(-c3ccccc3C)nn2)cc1,i,i,26µM*,-1%,24%,3%
Cc1nnc(SCC(=O)N2c3ccccc3Sc3ccccc32)n1N,i,i,9.2µM*,-12%,23µM*,2%[9.24 µM]
Cc1ccccc1-n1c(SCC(=O)c2c(N)n(C)c(=O)n(C)c2=O)nc2sc3c(c2c1=O)CCCC3,?,23µM*,?,-3%,-11%,-22%
Cc1ccccc1-n1c(-c2ccco2)n[nH]c1=S,i,i,-2%,2%,-3%,1%
CCN(CC)c1nc(-c2ccccc2)nc2c1sc(=S)n2CC,i,i,0%,10%,0%,7%
SMILES,KB-3-1 tox,KB-V1 MDR tox,MCF10A rerep,HT1080-NT tox,SW480 rereplic,HT1080 IDH1KD tx
Cc1ccc2cc(NC(=O)C3(C)CCN3CC(C)C)ccc2n1 (centres undefined),i,i,nt,?,nt,?
CCOC(=O)N1CCN(C(=O)C2CCC(=O)N(CCc3ccccc3)C2)CC1 (centres undefined),i,i,6%,5%,2%,0%
COc1ccc(C(=O)Nc2cccc(C(C)=O)c2)cc1S(=O)(=O)N1CCOCC1,i,i,2%,2%,-5%,-4%
O=C(NCCc1csc(-c2cccnc2)n1)c1ccc(F)c(F)c1,i,13µM*,nt,nt,nt,nt
Cc1ccc(S(=O)(=O)Nc2ccccc2CNc2ccccn2)cc1,?,21µM*,1%,0%,-3%,-1%
C/C(CCN1CCCCc2nc(C)c(C)cc21)=N\OC[C@@H](O)[C@H]1O[C@@H]2OC(C)(C)O[C@@H]2[C@H]1O,nt,nt,7%,nt,-1%,nt
Cc1ccc(N(Cc2ccc([N+](=O)[O-])cc2)C(=O)c2ccco2)cc1,i,?,6%,-18%,0%,-2%
Cc1ccc(Cn2c(NCCc3ccccc3)nc3c2c(=O)n(C)c(=O)n3C)cc1,?,?,12%,-5%,0%,12%
COc1cc2c(cc1OC)C(Cc1ccccc1[N+](=O)[O-])=NCC2,?,21µM*,8%,-1%,-6%,-1%
CC(=O)c1ccc(Nc2nc(-c3sc(C)nc3C)cs2)cc1,?,12µM*,nt,?,nt,2.9µM*
CCc1cccc(CC)c1N(COC)C(=O)Cn1ccccc1=N,i,i,9%,7%,3%,1%
Cc1nn(CC(O)COc2ccc3c(c2)CCC3)c(C)c1Br (centres undefined),i,?,10%,-9%,-1%,-12%
O=C(c1ccc([N+](=O)[O-])o1)N1CCc2ccccc2C1,i,?,2%,-2%,?,-22%
O=S(=O)(Nc1ccc(N=Nc2ccc(O)c3ccccc23)cc1)c1ccccc1,i,i,15%,-22%,-5%,?
